Data reported in PubChem BioAssay (NCI).
Compounds without any hit were thinned out: in the full panel of roughly 83,000, 20% have a hit.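 Cell lines were cultured in 96-well plates, exposed to a single compound concentration, and assessed for percent growth 48 hours later.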 The source made the active and inactive calls.

tested on: EKVX NSCLC; assay: NCI-60 one-dose screen, 48 h (100 = growth as untreated, 0 = no growth, -100 = all killed); conditions: 10 µM unless noted
Method: Growth inhibition of the EKVX human Non-Small Cell Lung tumor cell line is measured as a screen for anti-cancer activity. Cells are grown in 96 well plates and exposed to the test compound for 48 hours. Compounds are tested at a single concentration, which is 10^-5 M for most compounds. The reported endpoint is percent growth (GI% or GIPRCNT), where numbers from 0 - 100% represent growth inhibition, and numbers from -100% - 0 represent cell death. For example, a value of 40 represents 60% growth inhibition. A value of 0 means no net growth occurred over the course of the experiment. A value of -40 indicates 40% of cells at the beginning of the experiment died by the end of the experiment. A value of -100 means all cells are dead at the end of the experiment.
NCI-60 Human Tumor Cell Lines Screen was performed using the standard one-dose NCI protocol, which is described in more detail at https://dtp.cancer.gov/discovery_development/nci-60/default.htm.
Compounds with GIPRCNT values below 10 were considered active. Activity score was based on GIPRCNT using the following formula: […]
Score is 0 for GIPRCNT values of 100 or above, 50 for GIPRCNT values of 0, and 100 for GIPRCNT values of -100.

| Structure (SMILES) | growth |
| --- | --- |
| CC(=O)Oc1ccc(OC(C)=O)c2ccccc12 | 92.3% (inactive) |
| N#Cc1c(Nc2ccc(N3CCOCC3)cc2)nc(SCC(=O)c2ccc(Br)cc2)nc1-c1ccccc1 | 100% (inactive) |
| Clc1ccc(-c2cc(-c3ccccc3)nc(NCCNc3ccnc4cc(Cl)ccc34)n2)cc1 | 88.4% (inactive) |
| CCN(CC)CCN1C(=O)c2c(c(C)c3c(oc4ccc(OC)cc43)c2C)C1=O | 101% (inactive) |
| O=C(Cc1ccccc1)Nc1cccc(N=Cc2ccccc2O)c1 | 104% (inactive) |
| FC(F)(F)c1ccc(Cn2cc(CSc3nc4ccccc4s3)nn2)cc1 | 99.5% (inactive) |
| N#Cc1cccc(C2C3=C(COC3=O)N(CCO)c3cc4c(cc32)CCC4)c1 (stereo not given) | 41.4% (inactive) |
| O=C1/C(=C/c2ccc(F)cc2)CN(C(=O)C(Cl)Cl)C/C1=C\c1ccc(F)cc1 | -17.9% (active) |
| O=C(O)c1ccc(-c2ccc(/C=N/Nc3nc(Nc4ccccc4)nc(N4CCCCC4)n3)o2)cc1 | 78.8% (inactive) |
| CC(C)(C)n1cc(-c2ccnc(NCCCNS(=O)(=O)c3ccc(C(F)(F)F)cc3)c2)c(-c2cccc(F)c2)n1 | 78.7% (inactive) |
| CCN1C(=O)N(CC)C2Nn3c(s/c(=C\c4ccccc4Br)c3=O)=NC21 (stereo not given) | 44.4% (inactive) |
| C=C1C(=O)O[C@H]2[C@H]1CC/C(COC(=O)c1ccc(C(=O)O)s1)=C\CC[C@@]1(C)O[C@@H]21 | 34.2% (inactive) |
| OCCNCCNC(Cc1ccc(Cl)cc1)c1ccccc1 (stereo not given) | 88.5% (inactive) |
| CCCC(CC)(C(=O)Nc1ccc2nc(C)cc(N)c2c1)C(=O)Nc1ccc2nc(C)cc(N)c2c1 | 101% (inactive) |
| COc1cccc(/C=C/C(=O)c2cc3c(N)c(C(=O)Nc4cccc5ccccc45)sc3nc2C)c1 | 39.9% (inactive) |
| O=C(/C=C(O)/C=C/c1cccc2[nH]ccc12)/C=C/c1cccc2[nH]ccc12 | 97.8% (inactive) |
| COc1cccc(/C=N/NC(=O)c2ccccc2N2CCCC2)c1O | 41.7% (inactive) |
| Cc1cn(-c2cc(NC(=O)c3cncc(C#Cc4c(N)ncc5ccc(F)cc45)c3)cc(C(F)(F)F)c2)cn1 | 73.4% (inactive) |
| S=C(c1ccc2c(c1)OCO2)N1CCN(c2cccc(Cl)c2)CC1 | 50.9% (inactive) |
| COc1ccc(C(=O)/C=C/c2ccc(N3CCCCC3)cc2)cc1OC | 92.8% (inactive) |

| Structure (SMILES) | growth |
| --- | --- |
| O=C(Cn1nnc2ccccc21)N/N=C/c1c[nH]c2ccccc12 | 62.4% (inactive) |
| O=S(=O)(NCCNc1nccc(-c2c(-c3cccc(O)c3)nc3occn23)n1)c1ccc(Br)cc1 | 62.1% (inactive) |
| O=S(=O)(NCCCNc1nccc(-c2c(-c3cccc(F)c3)nc3occn23)n1)c1ccc(F)cc1 | 54.3% (inactive) |
| O=C(NC(Cc1nnc2n(Cc3ccccc3)c(=O)c3c4c(sc3n12)CCCC4)c1ccccc1)c1ccccc1 (stereo not given) | 99.3% (inactive) |
| CCN1C(=O)N(CC)C2C1NC(=S)N2/N=C/c1ccc(C(F)(F)F)cc1 (stereo not given) | 81.6% (inactive) |
| CCN(CC)c1ccc(/C=N/NC(=O)Cc2ccc(Nc3ccnc(C(F)(F)F)c3)cc2)c(O)c1 | 10.5% (inactive) |
| COc1ccc(/C=C/C(=O)c2ccc(NC(=O)CSc3nc4c([nH]3)c(=O)n(C)c(=O)n4C)cc2)cc1OC | 88.5% (inactive) |
| CC(C)(C)n1cc(-c2ccnc(NCCNS(=O)(=O)c3ccc(O)cc3)c2)c(-c2cccc(O)c2)n1 | 104% (inactive) |
| Cc1ccc2c(-n3nc(C#N)c(C#N)c3N)cc(=O)[nH]c2c1 | 67.9% (inactive) |
| FC(F)(F)Oc1cccc(-c2cnc3ccc(-c4ccncc4)nn23)c1 | 28.4% (inactive) |
| CCN1CCN(CC(=O)Nc2ccc(-c3cn4c(n3)sc3cc(Oc5ccnc(C(=O)NC)c5)ccc34)cc2)CC1 | 100% (inactive) |
| CCn1cc(CNc2ccc(C(=O)Nc3cc4cc(OC)c(OC)cc4c(C)n3)cc2)cn1 | 60.5% (inactive) |
| COc1cnc2c(c1)C(=O)c1c-2n(CCCCl)c(=O)c2ccncc12 | 79.1% (inactive) |
| CC(=O)OC[C@]12CC[C@@H]([C@@H](C)c3nnc(-c4ccncc4)o3)[C@@H]1[C@H]1CC[C@@H]3[C@@]4(C)CC[C@H](OC(C)=O)C(C)(C)[C@@H]4CC[C@@]3(C)[C@]1(C)CC2 | 69.3% (inactive) |
| Cc1cccc[n+]1C1c2ccccc2-c2ccccc21 | 93.8% (inactive) |
| C/C=C(/C)n1cnc2c(Nc3ccccn3)nc(Cl)nc21 | 96.9% (inactive) |
| CN1CCN(C(=O)[C@@]2(C)CC[C@]3(C)CC[C@]4(C)C(=CC[C@@H]5[C@@]6(C)CCC(=O)NC(C)(C)[C@@H]6CC[C@]54C)[C@@H]3C2)CC1 | 79.6% (inactive) |
| Cc1ccc(NC(=O)Cn2c(Br)nc3c2c(=O)n(C)c(=O)n3C)cc1 | 55.5% (inactive) |
| N#Cc1ccc(O)c(C2=NCC(Cc3ccccc3)O2)c1 (stereo not given) | 45% (inactive) |
| CS(=O)(=O)Nc1cc(-c2ccc3ncc(C#N)c(Nc4ccc(F)c(Cl)c4)c3c2)cnc1Cl | -3.93% (active) |
